# Screening data (PubChem BioAssay)
# In the library only some 9.5% were active in any assay of this set; here they are far more common.
# ALDH1A1 block – qHTS Assay for Inhibitors of Aldehyde Dehydrogenase 1 (ALDH1A1). Aldehyde dehydrogenase 1A1 (Homo sapiens), P00352. 7.3% of 220,000 active. Potency, µM (highest dose often 75.3 µM), hits mostly inhibitors. Purified ALDH1A1, NADH fluorescence, propionaldehyde substrate; active = well fitted inhibition curve with a large enough effect, not every such curve was filed as active; inconclusive = small, poorly fitted or top-dose-only effect, or another doubt; inactive = no such curve, though single readings can be large or run the other way
# Tau fluor counter – Counterscreen qHTS for Inhibitors of Tau Fibril Formation, Fluorescence Polarization | tau K18 P301L Alexa594 fluorescence, heparin fibrillization | Potency, µM (highest dose often 57.7 µM) | 0.93% of 280,000 active | AID 1463, 2008; note: nearly all actives have a fitted effect of over 55% in size
#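 Human K18 P301L tau (15 uM unlabeled plus 0.24 uM Alexa 594-labeled, final) in 100 mM sodium acetate pH 7 was mixed with compound and 20 uM heparin and incubated 6 hr at 37 C.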
# HPGD inh – qHTS Assay for Inhibitors of HPGD (15-Hydroxyprostaglandin Dehydrogenase). Potency, µM, hits mostly inhibitors. 15-hydroxyprostaglandin dehydrogenase [NAD(+)] (Homo sapiens), P15428. 4.3% of 150,000 active. AID 894, 2007. purified HPGD, NADH fluorescence kinetic, PGE2 substrate; active = well fitted inhibition curve with a large enough effect, not every such curve was filed as active; inconclusive = small, poorly fitted or top-dose-only effect, or another doubt; inactive = no such curve, though single readings can be large or run the other way
# Target sequence (P15428 whole entry, looked up): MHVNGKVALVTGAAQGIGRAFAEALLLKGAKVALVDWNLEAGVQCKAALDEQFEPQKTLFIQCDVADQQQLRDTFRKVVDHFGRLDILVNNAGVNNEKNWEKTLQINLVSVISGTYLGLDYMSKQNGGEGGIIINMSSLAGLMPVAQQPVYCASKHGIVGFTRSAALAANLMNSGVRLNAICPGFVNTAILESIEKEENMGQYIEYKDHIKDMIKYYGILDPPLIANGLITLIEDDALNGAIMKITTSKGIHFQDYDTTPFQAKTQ
#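 NADH formation kinetics: reaction with 30 uM PGE2 and 1 mM NAD+ (final), 20 nM enzyme, Tris-HCl pH 8 with Tween 20, after 15 min compound preincubation at room temperature. Fluorescence change, last versus first of five reads.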
# NPSR antagonist – qHTS Assay for Antagonists of the Neuropeptide S Receptor: cAMP Signal Transduction. CHO-NPSR cells, cAMP TR-FRET, antagonist mode. 1% of 220,000 active. Q6W5P4. Potency, µM (highest dose often 38.3 µM), most hits filed as inhibitors; note: nearly all actives have a fitted effect of over 50% in size
# Target sequence (Q6W5P4 whole entry, looked up): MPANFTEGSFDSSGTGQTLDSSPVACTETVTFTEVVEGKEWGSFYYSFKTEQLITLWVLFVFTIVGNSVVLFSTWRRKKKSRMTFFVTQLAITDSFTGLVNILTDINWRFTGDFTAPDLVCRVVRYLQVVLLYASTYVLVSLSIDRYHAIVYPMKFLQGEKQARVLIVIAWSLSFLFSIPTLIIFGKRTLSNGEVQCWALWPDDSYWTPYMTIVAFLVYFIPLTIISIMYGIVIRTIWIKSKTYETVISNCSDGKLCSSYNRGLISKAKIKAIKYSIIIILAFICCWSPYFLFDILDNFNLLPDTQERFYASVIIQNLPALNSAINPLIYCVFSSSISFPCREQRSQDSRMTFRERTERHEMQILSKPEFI
# Tau FP inhib – qHTS for Inhibitors of Tau Fibril Formation, Fluorescence Polarization; Potency, µM (highest dose often 57.7 µM), usual class: inhibitors; K18 P301L tau heparin fibrillization, Alexa594 FP, 6 h; 0.39% of 280,000 active; AID 1468, 2008; note: nearly all actives have a fitted effect of over 55% in size
#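 Compound effects on tau fibrillization are measured by Alexa 594 fluorescence polarization (ex 555, em 632 nm). K18 P301L tau is used at 15 uM with 0.24 uM labeled tracer, and 20 uM heparin induces aggregation over 6 hr at 37 C.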
# Tau ThT inhib – qHTS for Inhibitors of Tau Fibril Formation, Thioflavin T Binding | Potency, µM (series often up to 57.4 µM), usual class: inhibitors | AID 1460, 2008 | recombinant tau K18 P301L (four-repeat tau fragment), heparin-induced fibrillization, ThT fluorescence | 2.1% of 270,000 active; note: nearly all actives have a fitted effect of over 55% in size
#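 Tau K18 P301L fragment (15 uM unlabeled plus 0.24 uM Alexa 594-labeled) in 100 mM sodium acetate pH 7 with compound, fibrillization induced by 20 uM heparin for 6 hr at 37 C. Thioflavin T (30 uM) added, fluorescence read after 1 hr (ex 450, em 510 nm).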
# A number is an active result; . = inactive; ? = inconclusive; / = no result given; [ ] = dose if it differs, or a comment. Unless noted, calls come from the whole dose curve; as a rule, active = well fitted curve in the direction sought with a large enough effect; inconclusive = small, poorly fitted or top-dose-only effect, or another doubt; inactive = no such curve, though single readings can be large; an effect the other way counts as inactive or inconclusive.
SMILES,ALDH1A1 block,Tau fluor counter,HPGD inh,NPSR antagonist,Tau FP inhib,Tau ThT inhib
COC(=O)c1cccc(S(=O)(=O)N2CCOCC2)c1,.,.,.,.,.,.
CCC12CN3CC(CC)(CN(C1)C3c1cccc(OC)c1O)C2=O (stereo not drawn),/,.,/,/,.,.
COc1ccc2nccc(SCC(=O)O)c2c1,.[13.5 µM],/,.,/,/,/
Cn1cccc1C(=O)N1CCC2(CC1)CN(c1ccncc1)C2,.,/,.,/,/,/
Cc1ccc([N+](=O)[O-])c(OCCCN2CCCCCC2)c1,?,.,/,.,.,.
CCOC(=O)c1[nH]c(CSc2nnnn2-c2ccccc2C)c(C(=O)OCC)c1C,3.5µM,.,.,.,.,.
COC(=O)C(NS(C)(=O)=O)(c1c(C)[nH]c2ccccc12)C(F)(F)F (stereo not drawn),.,.,.,.,.,.
CC(/C=C/c1ccc(C)o1)=C\C(=O)O,20µM,.,.,.,?,?
COc1cccc(CN2CCN(c3cccc(C(F)(F)F)c3)CC2)c1OC,.,.,.,.,.,.
C/[N+]([O-])=C\CC(=O)c1ccc(-c2ccccc2)cc1,28.2µM,.,/,.,.,?
CC(C)(C)c1ccc(Oc2ccc(NC(=O)c3cccs3)cn2)cc1,/,?,/,?,28µM,.
CNC(=O)CSc1nc2c(c(=O)n(C)c(=O)n2C)n1Cc1ccc(C)cc1,.,.,.,.,.,.
Cc1ccc(O)c(NC(=O)c2nc3nc(C)cc(C(F)F)n3n2)c1,/,.,/,/,.,.
O=C(CC(c1ccccc1)c1ccco1)N1CCCCC1 (stereo not drawn),.,.,/,.,.,.
CCCCCOc1ccc(/C=C/C(=O)Nc2sc(C)c(C)c2C(=O)OCC)cc1OC,/,.,/,/,?,28µM
Cc1ccccc1NC(=O)C1c2cccc[n+]2CC(=O)N1c1c(C)cccc1C (stereo not drawn),11µM,.,.,.,.,?
O=C(/C=C/c1ccco1)NC(=S)Nc1ccc(O)c(-c2nc3ccccc3s2)c1,?,.,.,1µM,.,?
COc1ccc(S(=O)(=O)Oc2ccc3c(c2)O/C(=C\c2cccnc2)C3=O)cc1,7.94µM,?,15.8µM,.,.,?
Cn1cnc2cc(OC(=O)c3ccccc3)ccc21,.,.,.,.,.,.
CCc1ccc2c(c1)C(NC(C)=O)C(=O)N2CC (stereo not drawn),22µM,.,.,.,.,.
CCCCN(CCCNC(=O)c1cc(Nc2cccc(SC)c2)nc2ccccc12)Cc1ccccc1,/,1.8µM[quencher],/,/,?,?
Cc1ccccc1C(=O)c1c[nH]c(C(=O)NCCc2ccccn2)c1,22µM,.,/,.,.,.
S=C(Nc1ccc(Cl)cc1)Nc1ccc2cn[nH]c2c1,25µM,?,/,.,.,?
CS(=O)(=O)N1CCCC(c2nc(-c3ccc(S(=O)(=O)NCc4ccccc4)cc3)no2)C1 (stereo not drawn),.,.,.,.[7.67 µM],.,.
Cc1ccc(NC(=O)C(NS(=O)(=O)c2ccc3c(c2)CCC(=O)N3)c2ccccc2)cc1C (stereo not drawn),/,.,/,/,.,.
SMILES,ALDH1A1 block,Tau fluor counter,HPGD inh,NPSR antagonist,Tau FP inhib,Tau ThT inhib
Cc1ccc(Cl)cc1N1CCN(C(=O)c2ccc3c(c2)CCN3S(=O)(=O)c2ccccc2)CC1,/,.,/,/,.,.
Cn1nc(C(=O)NC2CCCCC2)c2ccccc2c1=O,?,.,.,.,.,.
CCN(c1cccc(C)c1)S(=O)(=O)c1cc2c(cc1C)n(C)c(=O)c(=O)n2C,/,.,/,/,.,.
Cn1c(=O)[nH]c(=O)c2c1nc(CN1CCN(c3cccc(Cl)c3)CC1)n2CCc1ccccc1,14.1µM,.,.,.,.,.
CC1CC1C(=O)OCc1cc(=O)n2cc(Br)ccc2n1 (stereo not drawn),.,.,.,.,.,.
CC(/C=N/n1c(-c2cccnc2)n[nH]c1=S)=C\c1ccco1,/,.,/,.,.,?
COc1ccc(NC(=S)NNc2ccc(S(=O)(=O)Nc3ccccc3C(=O)O)cc2[N+](=O)[O-])cc1,/,10µM[quencher],/,.,?,13µM
CCOc1ccc(NC(=O)c2cc(Cl)nc3ccccc23)cc1,/,.,/,.,.,.
CC(C)(C)NC(=O)C(c1cccnc1)N(C(=O)c1csnn1)c1ccccc1 (stereo not drawn),.,.,/,.,.,.
CCOc1ccc(N=Nc2c(N)[nH][nH]c2=O)cc1,19µM,.,.,.,.,.
CCOC(=O)c1c(NC(=S)Nc2ccc(Cl)cc2)sc2c1CCN(C)C2,25.1µM,.,.,.,.,.
CNS(=O)(=O)c1cn(CC(=O)Nc2ccc(C(C)=O)cc2)cc1S(=O)(=O)NC,/,.,/,/,.,.
Nc1c(C(=O)Nc2ccc(S(=O)(=O)N3CCCC3)cc2)sc2nc3ccc(OC(F)(F)F)cc3cc12,.,.,.,?,.,5.6µM
Cc1ccnc(NC(c2cc(C)ccc2O)c2ccc3cccnc3c2O)c1 (stereo not drawn),/,?,/,/,.,16µM
CCC(C)Sc1nc2c(c(=O)[nH]c(=O)n2C)n1Cc1ccccc1Cl (stereo not drawn),1.26µM,.,.,.,.,.
COc1cc2c(cc1NC(=O)c1ccccc1C)n(C)c(=O)n2C,/,.,/,/,.,.
Cc1ccc(C(=O)COC(=O)CNC(=O)COc2ccccc2C)cc1C,.,.,.,.,.,?
Cc1nc(N2CCCC2)ncc1C(=O)N1CCN(c2ccccc2F)CC1,/,.,/,/,.,.
Cc1cccc(NC(=S)NNC(=S)NC2CCCCC2)c1C,2µM,.,/,.,?,.
COc1ccc(OC)c(NC(=O)CSc2nnnn2-c2ccc3c(c2)OCO3)c1,.,.,.,.,.,.
Cc1cc(=S)[nH]c2ccccc12,?,.,14µM,.,.,.
Cc1ccc(NS(=O)(=O)c2cc(-c3n[nH]c(=O)c4ccccc34)ccc2C)cc1,?,?,20µM,.,.,.
O=C1CC(SC2=NCCS2)C(=O)N1c1ccc(Br)cc1 (stereo not drawn),7.9µM,.,.,.,.,.
CCOc1ccccc1CNC(=O)C1CCN(C(=O)c2sccc2-n2cccc2)CC1,0.63µM,.,.,.,.,.
CCOC(=O)C1CCCN(S(=O)(=O)c2cc(OCC(=O)NC3CCCCC3)c(C)cc2Cl)C1 (stereo not drawn),7.08µM,.,.,.,.,.
COCCNC(=O)c1ccc(Cn2c(=S)[nH]c3cc4c(cc3c2=O)OCO4)cc1,.,.,13µM,.,.,.
CCOC(=O)Cn1c(=O)oc2cc(S(=O)(=O)Nc3ccc(N(CC)CC)cc3C)ccc21,?,?,28µM,?,.,?
CCNc1ccccc(-c2ccc3ccccc3n2)c1=O,.,.,.,.,.,?
Cc1ccc(Cn2c(SCC(=O)NCC3CCCO3)nc3c2c(=O)n(C)c(=O)n3C)cc1 (stereo not drawn),22.4µM,.,/,.,?,.
